Measurements reported in PubChem BioAssay AID709 (SRMLSC, 2007).
About 3,600 (5.5%) of roughly 65,000 compounds were called active. This excerpt belongs to a sample that is enriched for actives. A number with no mark means an inactive call.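 How the source made its calls: active means at 10 µM, mean starting fluorescence two-fold or more over control wells; inactive means the rest.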

Experiment: intrinsic fluorescence of library compounds, ex339/em460 – biochemical, MLSMR library, data from DPM-DC assay, artefact control, profiling panel (AID 709);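 further: signal is the first read of a kinetic run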
Conditions: compound autofluorescence, ex339/em460 nm, NADH buffer; at 10 µM; stronger effect = higher value

Compound | fluorescence fold increase
O=C(O)C1CSC(c2cccnc2)N1 (stereo not given) | 1.05
COc1ccc(CCn2c(O)c(C=NC3CC3)c(=O)[nH]c2=O)cc1OC | 1.06
O=C(c1cc(-c2ccncc2)nc2ccccc12)N1CCC2(CC1)OCCO2 | 1.11
CCOC(=O)C(O)(c1ccc(NC(=O)c2ccco2)c(OC)c1)C(F)(F)F (stereo not given) | 1.11
CC1=C(C(=O)Nc2ccccc2)SCCO1 | 1.08
CCOC(=O)c1c(C)c(C(=O)N2CCC3(CC2)OCCO3)c(C)n1CC | 1.05
Cc1cccc(-n2c(C)nc3cc(C(=O)N4CCC5(CC4)OCCO5)ccc32)c1 | 1.13
CCC/C(=N\O)c1c[nH]c2ccccc12 | 1.08
N[C@@H](Cc1c[nH]c2ccccc12)c1nnc(SCc2c(F)cccc2Cl)o1 | 1.15
CC1(C)C(c2ccccc2)=NC(c2cccnc2)=[N+]1[O-] | 1.1
CCOC(=O)C1=C(C)OC(N)=C(C(=O)OC)C12C(=O)Nc1ccc(Br)cc12 (stereo not given) | 1.1
OC(CNC1CCCCC1)c1ccccc1 (stereo not given) | 1.04
CN1CCN(C(=O)COc2ccc(C(C)(C)C)cc2Br)CC1 | 1.12
CCc1cccc2c(C#N)cn(CC(=O)N3CCOCC3)c12 | 1.27
CCOC(=O)c1c(N)n(Cc2ccccc2)c2nc3ccccc3nc12 | 4.96 (active)
COC(=O)COc1cc(C)cc2oc(=O)c3c(c12)CCCC3 | 2.2 (active)
CCOC(=O)CC1=C(C(=O)OCC)C2(C(=O)N1)C(C(=O)OC)=C(N)Oc1ccccc12 (stereo not given) | 1.12
CCOC(=O)c1c(-c2ccccc2)oc2ccc(OC(=O)N(C)C)cc12 | 3.72 (active)
O=C(c1cc2nc(-c3ccccc3)cc(-c3ccccc3)n2n1)N1CCC2(CC1)OCCO2 | 2.35 (active)
COc1ccc(C(=O)CC2C(=O)N(C)C(=O)N(C)C2=O)cc1 | 1.08
